# Test results as given in PubChem BioAssay (NCATS).
# Results filed as inconclusive are left out. A call without a number means that no potency is given here. Values without a mark were called inactive. Calls of active or inactive are those of the source. Calls follow the shape of the dose curve; as a rule, active = well fitted curve in the direction sought with a large enough effect; inconclusive = small, poorly fitted or top-dose-only effect, or another doubt; inactive = no such curve, though single readings can be large; an effect the other way counts as inactive or inconclusive.
# Columns and labels:
# [1] = qHTS to identify inhibitors of the type 1 interferon - major histocompatibility complex class I in skeletal muscle: primary screen against the NCATS Pharmaceutical Collection (AID 1347407);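 also: luminescence of HiBiT knocked into endogenous HLA-B as interferon-induced MHC class I level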; also: potency is read from the fitted curve at half-maximal effect
# How it was run: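 Compounds […] were added to CRISPR-engineered HLA-B-HiBiT C25cl48 human myoblasts with 4.0 ng/ml IFN-beta. After 24 hrs at 37 C, cells were lysed and HiBiT luminescence measured.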
# [2] = molecular target: Protein phosphatase 1D (Homo sapiens) (UniProt O15297); test: RapidFire Mass Spectrometry qHTS Assay for Modulators of WT P53-Induced Phosphatase 1 (WIP1) (AID 1347424);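 also: amount of dephosphorylated VEPPL-S-QETFS peptide product formed by WIP1; series mostly up to about 63 µM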
# How it was run: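 RapidFire mass spectrometry measured dephosphorylated peptide after 5 min room-temperature reaction of 2 uM VEPPL-pS-QETFS with 10 nM WIP1 (50 mM Tris-HCl pH 7.5, 30 mM MgCl2, 0.1 mM EGTA, BSA), following 1 hr compound preincubation; 1 uM isotope-labelled product standard.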
# [3] = molecular target: Protein phosphatase 1D (Homo sapiens) (UniProt O15297); test: Rhodamine-PBP qHTS Assay for Modulators of WT P53-Induced Phosphatase 1 (WIP1) (AID 1347425)
# How it was run: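 WIP1 (5 nM final) was preincubated with compound for 1 hour at room temperature. It then dephosphorylated 10 uM VEPPL-pS-QETFS peptide in Tris-HCl pH 7.5 with 30 mM MgCl2. Released Pi was detected by 10 uM Rh-PBP fluorescence (ex 525/em 598 nm) read at 1-min intervals for 11 min, as delta f1 - f0.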
# Protein phosphatase 1D (Homo sapiens), sequence (O15297 whole entry, looked up): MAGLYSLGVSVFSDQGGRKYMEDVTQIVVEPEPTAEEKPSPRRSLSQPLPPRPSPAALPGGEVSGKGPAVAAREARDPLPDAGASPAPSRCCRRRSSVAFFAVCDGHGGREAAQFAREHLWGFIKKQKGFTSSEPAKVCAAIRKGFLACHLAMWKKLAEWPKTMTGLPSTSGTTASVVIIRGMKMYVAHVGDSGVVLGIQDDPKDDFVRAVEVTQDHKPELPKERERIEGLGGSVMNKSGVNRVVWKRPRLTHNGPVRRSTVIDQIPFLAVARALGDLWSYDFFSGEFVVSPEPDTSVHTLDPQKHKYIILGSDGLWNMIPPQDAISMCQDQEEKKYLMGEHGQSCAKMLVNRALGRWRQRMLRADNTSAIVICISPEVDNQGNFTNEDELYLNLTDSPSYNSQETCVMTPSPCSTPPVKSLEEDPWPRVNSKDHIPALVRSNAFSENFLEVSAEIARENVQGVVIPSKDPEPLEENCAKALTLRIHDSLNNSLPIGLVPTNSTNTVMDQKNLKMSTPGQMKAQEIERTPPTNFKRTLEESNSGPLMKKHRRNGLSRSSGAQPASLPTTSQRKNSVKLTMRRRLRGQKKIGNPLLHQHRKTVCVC
Structure (SMILES),Potency [1],Potency [2],outcome [3],"activity change, negative = inhibition [1]","activity change, negative = inhibition [2]","activity change, negative = inhibition [3]"
O=c1c(-c2ccccc2)c1-c1ccccc1,inactive,inactive,inactive,–,–,–
CCN1CCC[C@H]1CNC(=O)c1c(OC)ccc(Br)c1OC,inactive,inactive,inactive,–,–,–
COc1cc(N)c(Cl)cc1C(=O)NC1CCN(CCCOc2ccc(F)cc2)CC1OC (centres undefined),inactive,inactive,inactive,–,–,–
Cc1c(N(C)CS(=O)(=O)O)c(=O)n(-c2ccccc2)n1C,inactive,inactive,inactive,–,–,–
CCCCS(=O)(=O)N[C@@H](Cc1ccc(OCCCCC2CCNCC2)cc1)C(=O)O,inactive,inactive,inactive,–,–,–
CN1CCN(CCCN2c3ccccc3Sc3ccc(S(=O)(=O)N(C)C)cc32)CC1,inactive,inactive,inactive,–,–,–
Cc1ccccc1C(=O)Nc1ccc(C(=O)N2CCCC(N(C)C)c3ccccc32)cc1 (centres undefined),inactive,inactive,inactive,–,–,–
C=C1C(=C/C=C2\CCC[C@]3(C)[C@@H]([C@H](C)/C=C/[C@@H](O)C4CC4)CC[C@@H]23)C[C@@H](O)C[C@@H]1O,inactive,inactive,inactive,–,–,–
Cc1ccc(C(=O)C(C)CN2CCCCC2)cc1 (centres undefined),inactive,inactive,inactive,–,–,–
CCN1CCCC1=O,inactive,inactive,inactive,–,–,–
CCN(CC)CCNC(=O)COc1ccc(Cl)cc1,inactive,inactive,inactive,–,–,–
CC(C)n1nc(-c2cc3cc(O)ccc3[nH]2)c2c(N)ncnc21,4.7 µM (active),inactive,inactive,–,–,–
COc1cc(/C=C/C(=O)O[C@H]2CC[C@]34C[C@]35CC[C@]3(C)[C@@H]([C@H](C)CCC=C(C)C)CC[C@@]3(C)[C@@H]5CC[C@H]4C2(C)C)ccc1O,inactive,inactive,inactive,–,–,–
CN1CCN(C(c2ccccc2)c2ccccc2)CC1,inactive,inactive,inactive,–,–,–
CCOC(=O)COc1ccc2c(C)c(CCN(CC)CC)c(=O)oc2c1Cl,21 µM (active),inactive,inactive,–,–,–
CO/N=C1\CN(c2nc3c(cc2F)c(=O)c(C(=O)O)cn3C2CC2)CC1CN (centres undefined),inactive,inactive,inactive,–,–,–
Oc1cc(O)c2c(c1)O[C@H](c1ccc(O)c(O)c1)[C@H](O)C2,inactive,inactive,inactive,–,–,–
O=S1(=O)c2cccc3cccc(c23)N1CCCN1CCN(c2ccc(F)cc2)CC1,inactive,inactive,inactive,–,–,–
CCOc1ccc2nc3cc(N)ccc3c(N)c2c1,inactive,inactive,inactive,–,–,–

Structure (SMILES),Potency [1],Potency [2],outcome [3],"activity change, negative = inhibition [1]","activity change, negative = inhibition [2]","activity change, negative = inhibition [3]"
CN1CCC(=C2c3ccccc3Sc3ccccc32)CC1,inactive,inactive,inactive,–,–,–
OC[C@H]1O[C@H](O[C@]2(CCl)O[C@H](CCl)[C@@H](O)[C@@H]2O)[C@H](O)[C@@H](O)[C@H]1Cl,inactive,inactive,inactive,–,–,–
CCN(CC)C(=O)N1CCN(C)CC1,inactive,inactive,inactive,–,–,–
COc1cccc(CCc2ccccc2OCC(CN(C)C)OC(=O)CCC(=O)O)c1 (centres undefined),inactive,inactive,inactive,–,–,–
OCc1ccccc1O,inactive,inactive,inactive,–,–,–
NCCc1ccn[nH]1,inactive,inactive,inactive,–,–,–
COc1cc(OC)cc(OC)c1,inactive,inactive,inactive,–,–,–
CCn1cc(C(=O)O)c(=O)c2cnc(N3CCCC3)nc21,–,–,–,-17.9% [at 9.18 µM],-0.783% [at 12.6 µM],-2.4% [at 11.5 µM]
CCOC(=O)/C=C(C)/C=C/C=C(C)/C=C/c1c(C)cc(OC)c(C)c1C,inactive,inactive,inactive,–,–,–
C[C@H](O)C(=O)Nc1c(I)c(C(=O)NC(CO)CO)c(I)c(C(=O)NC(CO)CO)c1I,inactive,inactive,inactive,–,–,–
CC(C)(C(=O)c1cccnc1)c1cccnc1,inactive,inactive,inactive,–,–,–
Cc1ccnc(NS(=O)(=O)c2ccc(N)cc2)n1,inactive,inactive,inactive,–,–,–
NC(CS)C(=O)O (centres undefined),inactive,inactive,inactive,–,–,–
Oc1c(I)cc(I)c2cccnc12,inactive,inactive,inactive,–,–,–
COc1cccc(OC)c1C(=O)N[C@@H]1C(=O)N2[C@@H]1SC(C)(C)[C@@H]2C(=O)O,inactive,inactive,inactive,–,–,–
C=C1C[C@H]2[C@@H]3C=C(C)C4=CC(=O)CC[C@]4(C)[C@H]3CC[C@]2(C)[C@@]1(OC(C)=O)C(C)=O,inactive,inactive,inactive,–,–,–
CCCN1CCCC[C@H]1C(=O)Nc1c(C)cccc1C,inactive,inactive,inactive,–,–,–
O=C(Nc1ccc(Cl)c(Cl)c1)C1CC1,inactive,inactive,inactive,–,–,–
Cc1cc(O)c(C(C)C)cc1Cl,inactive,inactive,inactive,–,–,–
